Experimental data taken from PubChem BioAssay (EPA / NIEHS).
Activity calls are given as the source filed them. Rule for the calls: active = hit-call score of the fitted dose curve at least 0.9, where 1 is the maximum; inactive = score below 0.9.

Key:
[1] = biological target: CCAAT/enhancer-binding protein beta (Homo sapiens) (UniProt P17676); experiment: ATG_C_EBP_CIS: Attagene CIS-FACTORIAL HepG2 Assay for human CCAAT/Enhancer Binding Protein (C/EBP) beta (AID 2282927); conditions: HepG2 Attagene cis-factorial transcription factor reporter; actives raise or lower the signal
Chain of CCAAT/enhancer-binding protein beta (Homo sapiens) (P17676 whole entry, looked up): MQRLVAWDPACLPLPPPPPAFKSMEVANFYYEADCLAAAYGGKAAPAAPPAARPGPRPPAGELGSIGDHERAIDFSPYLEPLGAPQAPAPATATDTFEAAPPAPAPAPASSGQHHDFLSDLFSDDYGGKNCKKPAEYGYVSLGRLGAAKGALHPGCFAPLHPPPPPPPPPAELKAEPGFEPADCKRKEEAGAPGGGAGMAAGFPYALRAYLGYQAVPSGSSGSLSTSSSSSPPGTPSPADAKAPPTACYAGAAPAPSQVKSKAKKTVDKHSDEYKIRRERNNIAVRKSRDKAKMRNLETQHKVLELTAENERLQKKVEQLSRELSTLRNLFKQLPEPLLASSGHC
How it was run: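 Endogenous transcription factor activity in human liver HepG2 cells is inferred from induction of a CEBPB-linked reporter mRNA. Exposure lasts 24 h; activity is fitted in both directions relative to DMSO.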

[2] = ATG_CMV_CIS: Attagene CIS-FACTORIAL HepG2 Assay for human CMV (Internal Marker) (AID 2282928); conditions: HepG2 CMV promoter reporter, transcription factor profiling; actives raise or lower the signal;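 note: endpoint acts as a background internal control marker rather than a target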
How it was run: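 Endogenous transcription factor activity read in HepG2 via transfected cis-promoter reporter units. After 24 h dosing, reporter mRNA measured by RT-PCR/capillary electrophoresis; gain or loss of signal fit relative to DMSO.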

[3] = ATG_AP_2_CIS: Attagene CIS-FACTORIAL HepG2 Assay for human Activator Protein 2 (AP-2) (AID 2282932); conditions: HepG2 AP-2 cis-reporter, Attagene transcription factor profiling; actives raise or lower the signal
How it was run: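 Step one: transient transfection of HepG2 with reporter transcription units. Step two: 24 h chemical exposure. Step three: RNA extraction, RT-PCR, labelled fragment analysis by capillary electrophoresis; DMSO serves as baseline.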

[4] = ATG_BRE_CIS: Attagene CIS-FACTORIAL HepG2 Assay for human Bone Morphogenetic Protein (BMP) Response Element (BRE) (AID 2282933); conditions: HepG2 BMP response element reporter, Attagene transcription factor profiling; actives raise or lower the signal
How it was run: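 After a 24 h chemical treatment, transiently transfected HepG2 cells were lysed for RNA; reporter transcripts were quantified by fluorescent RT-PCR and capillary electrophoresis, normalised to DMSO.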

[5] = biological target: Transcription factor E2F1 (Homo sapiens) (UniProt Q01094); experiment: ATG_E2F_CIS: Attagene CIS-FACTORIAL HepG2 Assay for human E2F Transcription Factor 1 (AID 2282935); conditions: HepG2 Attagene cis-reporter, E2F reporter RNA transcripts; actives raise or lower the signal
Chain of Transcription factor E2F1 (Homo sapiens) (Q01094 whole entry, looked up): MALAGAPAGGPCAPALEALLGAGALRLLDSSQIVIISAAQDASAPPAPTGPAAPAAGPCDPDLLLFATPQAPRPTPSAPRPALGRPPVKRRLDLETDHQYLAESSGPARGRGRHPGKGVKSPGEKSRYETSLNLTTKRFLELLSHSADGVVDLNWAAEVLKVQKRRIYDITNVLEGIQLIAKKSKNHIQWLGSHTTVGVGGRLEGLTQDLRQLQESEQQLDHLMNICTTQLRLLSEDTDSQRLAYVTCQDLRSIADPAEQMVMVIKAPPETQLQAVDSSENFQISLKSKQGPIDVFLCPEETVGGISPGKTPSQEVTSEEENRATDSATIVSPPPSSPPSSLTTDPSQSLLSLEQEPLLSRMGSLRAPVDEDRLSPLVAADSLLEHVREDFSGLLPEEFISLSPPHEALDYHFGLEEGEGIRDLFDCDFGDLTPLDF
How it was run: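 Total RNA from 24 h-treated, reporter-transfected HepG2 cells undergoes DNase I treatment, oligo(dT) reverse transcription, PCR and 6-FAM primer extension before capillary electrophoresis.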

[6] = ATG_E_Box_CIS: Attagene CIS-FACTORIAL HepG2 Assay for human Enhancer Box (E-box) (AID 2282936); conditions: HepG2 E-box cis-reporter transcription, actives raise or lower the signal
How it was run: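 DMSO served as negative control and baseline for bidirectional fitting. Human hepatoma HepG2 cells, transiently transfected with cis-reporter constructs, were dosed 24 h; reporter mRNA read by RT-PCR and capillary electrophoresis.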

[7] = ATG_M_61_CIS: Attagene CIS-FACTORIAL HepG2 Assay for M61 Transcription Factor (Internal Marker) (AID 2282937); conditions: HepG2 Attagene CIS-FACTORIAL M61 internal marker reporter; actives raise or lower the signal
How it was run: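 Multiplexed reporter mRNA assay, HepG2 human hepatoma cells, 24 h treatment. Signal: FAM-labelled, HpaI-digested RT-PCR fragments by CE. Fit: bidirectional, baseline DMSO.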

[8] = ATG_EGR_CIS: Attagene CIS-FACTORIAL HepG2 Assay for human Early Growth Response 1 (EGR1) (AID 2282938); conditions: HepG2 Attagene CIS-FACTORIAL EGR reporter mRNA; actives raise or lower the signal
How it was run: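 Multiplexed cis-reporter system in human hepatoma HepG2 cells, transiently transfected. Cells are dosed for 24 h; reporter transcripts are amplified, fluorescently tagged and sized by capillary electrophoresis, with DMSO as negative control.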

[9] = ATG_M_19_CIS: Attagene CIS-FACTORIAL HepG2 Assay for M19 Transcription Factor (Internal Marker) (AID 2282939); conditions: HepG2 Attagene CIS-FACTORIAL M19 internal marker reporter; actives raise or lower the signal
How it was run: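 In this multiplexed cell assay, transiently transfected HepG2 reporter units report endogenous transcription-factor activity; after 24 hours of treatment, labelled reporter cDNA fragments are quantified by capillary electrophoresis and fitted bidirectionally against DMSO.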

[10] = ATG_FoxO_CIS: Attagene CIS-FACTORIAL HepG2 Assay for human Forkhead box O (FoxO) (AID 2282943); conditions: HepG2 Attagene cis-reporter, FoxO element, mRNA; actives raise or lower the signal
How it was run: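 HepG2, transient MRTU transfection (cis element, endogenous TFs). Dose 24 h. TriZol RNA → oligo(dT) RT → PCR → 6-FAM primer extension → HpaI cut → CE. Gain/loss vs DMSO.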

[11] = ATG_GATA_CIS: Attagene CIS-FACTORIAL HepG2 Assay for human GATA Binding Protein (AID 2282944); conditions: HepG2 GATA cis-element reporter, Attagene multiplex mRNA; actives raise or lower the signal
How it was run: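 Measures endogenous transcription factor-driven reporter mRNA in HepG2 cells transiently carrying cis-regulated constructs. 24 h dosing; RNA via oligo(dT) reverse transcription, PCR, HpaI digestion, capillary electrophoresis; fitted relative to DMSO.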

[12] = ATG_GLI_CIS: Attagene CIS-FACTORIAL HepG2 Assay for human Zinc Finger Protein GLI1 (AID 2282945); conditions: HepG2, Attagene cis-factorial reporter mRNA, GLI element; actives raise or lower the signal
How it was run: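 Bidirectional curve fits relative to DMSO, using reporter mRNA levels from RT-PCR plus capillary electrophoresis. Cells were HepG2 transiently carrying cis-regulated reporter constructs, harvested 24 h after dosing.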

[13] = ATG_ISRE_CIS: Attagene CIS-FACTORIAL HepG2 Assay for human Interferon Regulatory Factor 1 (IRF1) binding to an Interferon-Stimulated Response Element (ISRE) (AID 2282948); conditions: HepG2 ISRE cis-reporter (Attagene), mRNA transcription readout; actives raise or lower the signal
How it was run: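 Transfected HepG2 (multiple reporter transcription units, cis elements) dosed 24 h. RNA → oligo(dT) RT → PCR → 6-FAM primer extension → HpaI → CE. DMSO = negative control/baseline.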

[14] = ATG_M_32_CIS: Attagene CIS-FACTORIAL HepG2 Assay for M32 Transcription Factor (Internal Marker) (AID 2282949); conditions: HepG2 Attagene cis-factorial M32 reporter, mRNA; actives raise or lower the signal;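 note: background control marker of the multiplexed CIS panel rather than a real target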
How it was run: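 Internal background marker read-out: RT-PCR/capillary electrophoresis fluorescence of reporter transcripts from transiently transfected HepG2 cells after 24 h chemical exposure. Activity fitted bidirectionally relative to DMSO negative control.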

[15] = ATG_M_06_CIS: Attagene CIS-FACTORIAL HepG2 Assay for M06 Transcription Factor (Internal Marker) (AID 2282950); conditions: HepG2 Attagene CIS-FACTORIAL M06 internal marker reporter; actives raise or lower the signal
How it was run: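 One of many multiplexed endpoints: HepG2 reporter mRNA after 24 h dosing, detected by RT-PCR and capillary electrophoresis fluorescence; gain or loss of signal analysed against DMSO.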

[16] = ATG_MRE_CIS: Attagene CIS-FACTORIAL HepG2 Assay for human Metal Responsive Element (MRE) (AID 2282954); conditions: HepG2 MRE cis-reporter transcription, Attagene multiplex; actives raise or lower the signal
How it was run: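 After a 24 h chemical exposure, transiently transfected HepG2 cells yield RNA whose reporter sequences are amplified, FAM-labelled and sized by capillary electrophoresis. Curves are fitted bidirectionally relative to DMSO.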

[17] = ATG_PXRE_CIS: Attagene CIS-FACTORIAL HepG2 Assay for human Pregnane X Receptor Element (PXRE) (AID 2282957); conditions: HepG2 Attagene CIS-FACTORIAL PXRE reporter, mRNA; actives raise or lower the signal
How it was run: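 Cells: HepG2, transiently transfected reporter units under cis promoter control. Exposure: 24 h. Detection: reporter mRNA via RT-PCR/CE fluorescence; bidirectional fitting, DMSO-referenced.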

[18] = ATG_Sox_CIS: Attagene CIS-FACTORIAL HepG2 Assay for human SRY-box transcription factor (SOX) (AID 2282960); conditions: HepG2 Attagene cis-factorial SOX reporter, mRNA; actives raise or lower the signal
How it was run: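 Fluorescence-labelled cDNA fragments from reporter transcripts, sized by CE, give the signal. Cells: HepG2, transiently transfected with cis-regulated reporter units. Exposure 24 h; DMSO negative control; bidirectional curve fitting.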

[19] = biological target: Transcription factor Sp1 (Homo sapiens) (UniProt P08047); experiment: ATG_Sp1_CIS: Attagene CIS-FACTORIAL HepG2 Assay for human Specificity Protein 1 (Sp1) (AID 2282961); conditions: HepG2 Sp1 cis-reporter transcription, actives raise or lower the signal
Chain of Transcription factor Sp1 (Homo sapiens) (P08047 whole entry, looked up): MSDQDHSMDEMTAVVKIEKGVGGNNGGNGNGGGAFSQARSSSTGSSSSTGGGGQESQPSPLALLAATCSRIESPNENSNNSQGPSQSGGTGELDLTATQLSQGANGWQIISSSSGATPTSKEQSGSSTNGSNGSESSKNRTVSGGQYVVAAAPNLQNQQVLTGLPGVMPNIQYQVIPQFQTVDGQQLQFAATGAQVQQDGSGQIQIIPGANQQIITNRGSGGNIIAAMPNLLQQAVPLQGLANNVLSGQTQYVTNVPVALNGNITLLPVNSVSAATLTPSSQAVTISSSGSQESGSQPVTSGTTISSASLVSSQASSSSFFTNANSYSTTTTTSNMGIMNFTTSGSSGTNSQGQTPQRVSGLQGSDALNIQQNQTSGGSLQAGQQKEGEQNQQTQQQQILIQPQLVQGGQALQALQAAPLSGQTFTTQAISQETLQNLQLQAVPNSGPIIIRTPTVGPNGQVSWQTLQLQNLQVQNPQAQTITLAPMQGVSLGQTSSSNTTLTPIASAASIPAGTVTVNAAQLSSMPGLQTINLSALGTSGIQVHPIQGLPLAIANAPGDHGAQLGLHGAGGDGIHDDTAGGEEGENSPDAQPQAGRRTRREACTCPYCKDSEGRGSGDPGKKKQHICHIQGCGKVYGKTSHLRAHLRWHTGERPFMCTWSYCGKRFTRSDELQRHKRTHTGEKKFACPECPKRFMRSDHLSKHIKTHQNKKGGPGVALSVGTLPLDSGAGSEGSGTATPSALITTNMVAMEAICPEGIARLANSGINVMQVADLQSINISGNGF
How it was run: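 Chemicals are dosed onto HepG2 cells transfected with multiple cis-promoter reporter constructs, and after 24 h reporter RNA is reverse-transcribed, PCR-amplified and resolved by capillary electrophoresis for fluorescence quantitation; activity is scored up or down against DMSO.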

[20] = ATG_SREBP_CIS: Attagene CIS-FACTORIAL HepG2 Assay for human Sterol Regulatory Element Binding (SREBP) (AID 2282962); conditions: HepG2 Attagene cis-factorial SREBP reporter, mRNA; actives raise or lower the signal
How it was run: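 Transfected HepG2 (cis-regulated reporter library, endogenous TFs) → compound 24 h → total RNA → oligo(dT) RT → reporter-specific PCR → FAM primer extension, HpaI cut → CE fluorescence. Fit bidirectional vs DMSO.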

Measured: AC50

O=C(O)c1nc(Cl)c(Cl)c(Cl)c1Cl
active: [17] 73 µM
inactive: all other assays above

CCO[Si](OCC)(OCC)c1ccccc1
active: [17] 50.9 µM
inactive: all other assays above

NCc1ccccc1
inactive: all assays above

CC(C)CC(=O)CC(C)C
inactive: all assays above

CCCC(=O)OC
inactive: all assays above

CCCCCCC(O)CCCCCCCCCCC(=O)OC (stereo not given)
active: [17] 27.5 µM
inactive: all other assays above

Clc1ccc(Sc2cc(Cl)c(Cl)cc2Cl)cc1
active: [17] 5.97 µM
inactive: all other assays above

Clc1ccccn1
inactive: all assays above

OCCc1ccccn1
inactive: all assays above

Cc1cc2nc3c(=O)[nH]c(=O)nc-3n(C[C@H](O)[C@H](O)[C@H](O)CO)c2cc1C
active: [17] 47.2 µM
inactive: all other assays above

CC(=O)OC(C)(C)Cc1ccccc1
inactive: all assays above

CCC(C)NC(N)=O (stereo not given)
inactive: all assays above

CNC(=C[N+](=O)[O-])NCCSCc1csc(CN(C)C)n1
inactive: all assays above

CCCCCCCCCC/C=C/C1CC(=O)OC1=O (stereo not given)
inactive: all assays above
